Results from the supplement of paper PMC11732987, “Enantioselective OTUD7B fragment discovery through chemoproteomics screening and high-throughput optimisation” (Communications Chemistry, 2025).
Values without a mark were called inactive.

What was measured:
Test in all cases: log2 ratio of Biotin-Ahx-Ub-VS probe labelling (fragment/DMSO); higher = less target engagement (more negative = stronger competition), active = hit call of the paper (q ≤ 0.05, log2 ratio ≤ -1)
Details in all cases: compound concentration: 200 uM; treatment time: 3 h
UniProt O00507 = molecular target: UniProt O00507
Procedure, shortened: (§1)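 Values give the average log2 ratio of fragment to vehicle, assessed by unpaired t-test on global-median-normalised Spectronaut label-free quantities. Proteins needed ≥2 unique peptides. HEK293T lysate (495 µg per sample) was treated in triplicate with fragment at 200 µM or vehicle for 3 h and then with Biotin-Ahx-Ub-VS at 0.5 µM final for 1 h. Labelled DUBs were NeutrAvidin-enriched, digested and run by diaPASEF LC-MS/MS.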

UniProt P51784 = molecular target: UniProt P51784
Procedure, shortened: as §1

UniProt Q5T2D3 = molecular target: T1, UniProt Q5T2D3
T1 sequence (whole entry): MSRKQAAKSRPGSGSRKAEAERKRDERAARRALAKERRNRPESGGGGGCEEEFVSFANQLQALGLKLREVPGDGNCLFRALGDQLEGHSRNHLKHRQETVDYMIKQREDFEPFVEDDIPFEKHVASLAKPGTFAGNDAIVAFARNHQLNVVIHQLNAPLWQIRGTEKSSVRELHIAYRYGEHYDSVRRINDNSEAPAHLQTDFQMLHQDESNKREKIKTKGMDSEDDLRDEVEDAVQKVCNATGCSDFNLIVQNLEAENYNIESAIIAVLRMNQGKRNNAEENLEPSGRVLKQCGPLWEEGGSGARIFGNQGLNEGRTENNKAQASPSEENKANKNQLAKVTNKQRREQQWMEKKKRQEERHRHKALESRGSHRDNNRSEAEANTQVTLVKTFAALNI
Procedure, shortened: as §1

UniProt Q8TE49 = molecular target: T2, UniProt Q8TE49
T2 sequence (whole entry): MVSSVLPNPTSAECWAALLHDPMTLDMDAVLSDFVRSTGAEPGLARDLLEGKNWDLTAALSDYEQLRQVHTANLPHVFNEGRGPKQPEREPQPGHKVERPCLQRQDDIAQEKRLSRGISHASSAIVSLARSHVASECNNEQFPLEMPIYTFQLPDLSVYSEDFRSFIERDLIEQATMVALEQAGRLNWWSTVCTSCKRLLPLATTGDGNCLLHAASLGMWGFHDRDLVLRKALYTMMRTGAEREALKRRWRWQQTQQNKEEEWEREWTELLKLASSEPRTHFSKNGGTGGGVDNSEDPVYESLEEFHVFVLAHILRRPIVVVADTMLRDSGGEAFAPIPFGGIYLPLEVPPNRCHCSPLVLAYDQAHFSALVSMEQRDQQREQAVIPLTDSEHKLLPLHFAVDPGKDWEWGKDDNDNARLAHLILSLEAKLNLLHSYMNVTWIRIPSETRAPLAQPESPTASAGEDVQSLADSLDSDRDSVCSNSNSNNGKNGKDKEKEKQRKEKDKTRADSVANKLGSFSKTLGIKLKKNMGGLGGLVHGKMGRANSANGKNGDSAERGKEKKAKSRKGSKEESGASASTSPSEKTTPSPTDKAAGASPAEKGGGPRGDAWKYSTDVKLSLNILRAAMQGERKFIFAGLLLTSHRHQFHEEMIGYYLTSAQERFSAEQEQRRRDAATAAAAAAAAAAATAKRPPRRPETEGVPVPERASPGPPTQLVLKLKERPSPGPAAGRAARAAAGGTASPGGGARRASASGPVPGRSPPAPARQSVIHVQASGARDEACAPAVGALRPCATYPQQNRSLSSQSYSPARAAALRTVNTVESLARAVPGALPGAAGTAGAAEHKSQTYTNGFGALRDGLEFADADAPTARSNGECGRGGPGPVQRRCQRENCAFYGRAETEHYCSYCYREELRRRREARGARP
Procedure, shortened: as §1

UniProt Q9P2H5 = molecular target: T3, UniProt Q9P2H5
T3 sequence (whole entry): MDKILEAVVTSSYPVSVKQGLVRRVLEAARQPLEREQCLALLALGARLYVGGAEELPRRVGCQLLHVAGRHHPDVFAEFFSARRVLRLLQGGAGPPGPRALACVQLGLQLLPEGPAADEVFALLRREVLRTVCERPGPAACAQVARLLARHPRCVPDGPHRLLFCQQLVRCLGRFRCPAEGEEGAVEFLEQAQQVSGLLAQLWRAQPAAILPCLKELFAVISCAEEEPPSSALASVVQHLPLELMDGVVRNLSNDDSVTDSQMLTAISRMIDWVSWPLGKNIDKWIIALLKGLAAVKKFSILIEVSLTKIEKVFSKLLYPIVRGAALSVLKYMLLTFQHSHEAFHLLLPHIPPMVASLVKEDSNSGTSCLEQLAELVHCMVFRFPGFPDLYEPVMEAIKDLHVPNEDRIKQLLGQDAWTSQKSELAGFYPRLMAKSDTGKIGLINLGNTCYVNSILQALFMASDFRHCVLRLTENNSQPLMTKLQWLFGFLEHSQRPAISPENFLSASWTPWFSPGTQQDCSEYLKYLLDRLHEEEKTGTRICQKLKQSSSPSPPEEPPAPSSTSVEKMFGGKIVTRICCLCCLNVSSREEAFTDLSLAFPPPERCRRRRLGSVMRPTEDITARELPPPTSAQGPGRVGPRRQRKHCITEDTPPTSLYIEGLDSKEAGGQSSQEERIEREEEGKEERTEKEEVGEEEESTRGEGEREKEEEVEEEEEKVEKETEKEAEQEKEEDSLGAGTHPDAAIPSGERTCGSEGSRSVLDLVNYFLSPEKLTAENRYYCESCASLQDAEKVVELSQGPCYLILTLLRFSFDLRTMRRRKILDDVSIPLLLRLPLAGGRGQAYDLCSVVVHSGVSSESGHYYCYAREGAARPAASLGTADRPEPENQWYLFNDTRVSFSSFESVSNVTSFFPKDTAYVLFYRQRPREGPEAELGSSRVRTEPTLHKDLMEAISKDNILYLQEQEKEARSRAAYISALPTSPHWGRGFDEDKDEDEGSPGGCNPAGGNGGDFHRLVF
Procedure, shortened: as §1

UniProt Q9UGI0 = molecular target: T4, UniProt Q9UGI0
T4 sequence (whole entry): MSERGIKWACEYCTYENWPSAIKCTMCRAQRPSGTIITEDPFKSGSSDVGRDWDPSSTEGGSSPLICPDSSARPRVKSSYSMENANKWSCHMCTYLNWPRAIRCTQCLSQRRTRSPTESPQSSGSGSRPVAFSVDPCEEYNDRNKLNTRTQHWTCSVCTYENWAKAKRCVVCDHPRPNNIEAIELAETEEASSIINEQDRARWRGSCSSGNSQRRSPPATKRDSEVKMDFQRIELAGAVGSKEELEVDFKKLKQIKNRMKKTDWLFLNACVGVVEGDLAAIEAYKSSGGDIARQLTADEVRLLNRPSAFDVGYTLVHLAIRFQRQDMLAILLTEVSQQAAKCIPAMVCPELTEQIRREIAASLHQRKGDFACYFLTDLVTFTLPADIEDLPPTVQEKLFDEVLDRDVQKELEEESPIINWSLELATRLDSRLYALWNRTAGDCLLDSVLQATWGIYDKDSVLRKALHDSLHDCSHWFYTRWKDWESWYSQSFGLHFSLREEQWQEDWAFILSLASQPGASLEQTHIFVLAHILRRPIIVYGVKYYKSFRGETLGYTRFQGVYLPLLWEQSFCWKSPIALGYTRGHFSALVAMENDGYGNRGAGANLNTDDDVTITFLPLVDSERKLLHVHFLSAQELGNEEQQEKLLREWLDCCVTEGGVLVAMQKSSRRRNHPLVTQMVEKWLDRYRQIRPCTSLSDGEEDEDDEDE
Procedure, shortened: as §1

YOD1 = molecular target: T5, YOD1 (UniProt Q5VVQ6)
T5 sequence (whole entry): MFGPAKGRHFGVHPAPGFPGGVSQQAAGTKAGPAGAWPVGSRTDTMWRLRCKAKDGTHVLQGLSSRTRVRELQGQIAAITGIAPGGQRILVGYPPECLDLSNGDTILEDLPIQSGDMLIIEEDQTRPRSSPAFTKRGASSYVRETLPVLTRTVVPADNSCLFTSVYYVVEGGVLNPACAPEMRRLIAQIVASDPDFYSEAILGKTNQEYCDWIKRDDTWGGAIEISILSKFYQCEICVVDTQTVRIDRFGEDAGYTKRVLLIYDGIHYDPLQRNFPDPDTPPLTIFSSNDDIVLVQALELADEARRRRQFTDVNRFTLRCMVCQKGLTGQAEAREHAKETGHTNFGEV
Procedure, shortened: as §1

Sequence of UniProt O00507 (O00507 whole entry, the tested form may be a part): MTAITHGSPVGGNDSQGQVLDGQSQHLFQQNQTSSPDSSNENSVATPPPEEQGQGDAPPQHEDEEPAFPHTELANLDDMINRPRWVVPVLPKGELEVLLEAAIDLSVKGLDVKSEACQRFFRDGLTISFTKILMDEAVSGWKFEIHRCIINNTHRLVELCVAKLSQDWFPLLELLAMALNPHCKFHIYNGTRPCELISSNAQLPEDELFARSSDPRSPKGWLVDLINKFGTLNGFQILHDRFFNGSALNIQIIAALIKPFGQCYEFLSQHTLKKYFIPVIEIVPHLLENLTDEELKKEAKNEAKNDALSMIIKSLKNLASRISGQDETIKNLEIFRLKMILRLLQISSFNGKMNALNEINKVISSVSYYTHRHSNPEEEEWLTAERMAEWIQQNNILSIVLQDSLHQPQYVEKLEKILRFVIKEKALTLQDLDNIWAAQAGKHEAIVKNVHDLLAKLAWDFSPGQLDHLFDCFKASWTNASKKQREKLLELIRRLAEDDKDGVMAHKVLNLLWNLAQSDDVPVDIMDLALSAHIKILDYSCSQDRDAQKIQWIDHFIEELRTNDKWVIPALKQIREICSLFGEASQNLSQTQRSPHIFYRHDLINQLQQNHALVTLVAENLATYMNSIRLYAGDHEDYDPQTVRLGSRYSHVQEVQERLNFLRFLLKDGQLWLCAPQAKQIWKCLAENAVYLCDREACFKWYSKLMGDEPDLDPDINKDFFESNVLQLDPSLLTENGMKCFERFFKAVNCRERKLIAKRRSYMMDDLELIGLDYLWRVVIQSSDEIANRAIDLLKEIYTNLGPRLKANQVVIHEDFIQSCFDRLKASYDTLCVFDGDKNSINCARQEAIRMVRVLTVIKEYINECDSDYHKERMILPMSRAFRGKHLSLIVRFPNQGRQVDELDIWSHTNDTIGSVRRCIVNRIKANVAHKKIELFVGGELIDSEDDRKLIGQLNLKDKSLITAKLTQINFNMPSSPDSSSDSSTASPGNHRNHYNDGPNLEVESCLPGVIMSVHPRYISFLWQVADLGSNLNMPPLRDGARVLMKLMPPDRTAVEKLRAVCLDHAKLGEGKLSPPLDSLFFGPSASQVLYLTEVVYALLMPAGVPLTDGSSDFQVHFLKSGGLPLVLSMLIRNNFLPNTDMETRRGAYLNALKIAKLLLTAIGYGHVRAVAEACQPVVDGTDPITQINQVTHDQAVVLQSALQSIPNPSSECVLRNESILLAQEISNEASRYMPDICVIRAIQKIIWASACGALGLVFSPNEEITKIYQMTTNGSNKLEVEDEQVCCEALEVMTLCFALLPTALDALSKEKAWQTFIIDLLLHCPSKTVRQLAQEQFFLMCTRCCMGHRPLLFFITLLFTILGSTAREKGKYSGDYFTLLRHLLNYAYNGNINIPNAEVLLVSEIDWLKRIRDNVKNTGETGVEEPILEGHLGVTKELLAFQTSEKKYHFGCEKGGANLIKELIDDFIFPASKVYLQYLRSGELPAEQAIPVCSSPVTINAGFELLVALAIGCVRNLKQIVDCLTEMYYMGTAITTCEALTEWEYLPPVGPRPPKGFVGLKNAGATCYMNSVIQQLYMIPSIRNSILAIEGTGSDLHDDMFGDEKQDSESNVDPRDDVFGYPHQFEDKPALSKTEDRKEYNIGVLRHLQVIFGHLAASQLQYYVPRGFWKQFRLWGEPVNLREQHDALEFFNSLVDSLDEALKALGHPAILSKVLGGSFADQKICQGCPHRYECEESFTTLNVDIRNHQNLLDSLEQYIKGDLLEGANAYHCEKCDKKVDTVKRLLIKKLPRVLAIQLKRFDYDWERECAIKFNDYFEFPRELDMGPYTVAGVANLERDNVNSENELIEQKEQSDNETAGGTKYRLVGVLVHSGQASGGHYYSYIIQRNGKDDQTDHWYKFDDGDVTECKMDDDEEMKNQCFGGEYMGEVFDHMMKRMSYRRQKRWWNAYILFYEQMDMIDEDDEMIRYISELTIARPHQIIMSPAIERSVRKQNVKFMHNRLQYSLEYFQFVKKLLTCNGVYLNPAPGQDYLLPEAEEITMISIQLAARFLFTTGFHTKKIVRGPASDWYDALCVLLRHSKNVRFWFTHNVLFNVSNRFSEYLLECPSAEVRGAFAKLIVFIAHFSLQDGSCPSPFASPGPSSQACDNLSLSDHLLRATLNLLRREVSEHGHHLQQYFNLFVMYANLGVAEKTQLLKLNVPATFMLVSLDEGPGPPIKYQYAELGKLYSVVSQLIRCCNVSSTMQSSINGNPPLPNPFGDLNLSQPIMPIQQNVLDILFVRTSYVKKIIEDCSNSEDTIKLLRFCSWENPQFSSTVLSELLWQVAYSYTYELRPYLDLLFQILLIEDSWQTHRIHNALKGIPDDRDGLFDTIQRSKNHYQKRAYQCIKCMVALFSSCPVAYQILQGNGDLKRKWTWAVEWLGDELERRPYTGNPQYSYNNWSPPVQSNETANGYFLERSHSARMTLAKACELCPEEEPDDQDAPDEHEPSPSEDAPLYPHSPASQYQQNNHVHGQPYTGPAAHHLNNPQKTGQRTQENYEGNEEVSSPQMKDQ
Sequence of UniProt P51784 (P51784 whole entry): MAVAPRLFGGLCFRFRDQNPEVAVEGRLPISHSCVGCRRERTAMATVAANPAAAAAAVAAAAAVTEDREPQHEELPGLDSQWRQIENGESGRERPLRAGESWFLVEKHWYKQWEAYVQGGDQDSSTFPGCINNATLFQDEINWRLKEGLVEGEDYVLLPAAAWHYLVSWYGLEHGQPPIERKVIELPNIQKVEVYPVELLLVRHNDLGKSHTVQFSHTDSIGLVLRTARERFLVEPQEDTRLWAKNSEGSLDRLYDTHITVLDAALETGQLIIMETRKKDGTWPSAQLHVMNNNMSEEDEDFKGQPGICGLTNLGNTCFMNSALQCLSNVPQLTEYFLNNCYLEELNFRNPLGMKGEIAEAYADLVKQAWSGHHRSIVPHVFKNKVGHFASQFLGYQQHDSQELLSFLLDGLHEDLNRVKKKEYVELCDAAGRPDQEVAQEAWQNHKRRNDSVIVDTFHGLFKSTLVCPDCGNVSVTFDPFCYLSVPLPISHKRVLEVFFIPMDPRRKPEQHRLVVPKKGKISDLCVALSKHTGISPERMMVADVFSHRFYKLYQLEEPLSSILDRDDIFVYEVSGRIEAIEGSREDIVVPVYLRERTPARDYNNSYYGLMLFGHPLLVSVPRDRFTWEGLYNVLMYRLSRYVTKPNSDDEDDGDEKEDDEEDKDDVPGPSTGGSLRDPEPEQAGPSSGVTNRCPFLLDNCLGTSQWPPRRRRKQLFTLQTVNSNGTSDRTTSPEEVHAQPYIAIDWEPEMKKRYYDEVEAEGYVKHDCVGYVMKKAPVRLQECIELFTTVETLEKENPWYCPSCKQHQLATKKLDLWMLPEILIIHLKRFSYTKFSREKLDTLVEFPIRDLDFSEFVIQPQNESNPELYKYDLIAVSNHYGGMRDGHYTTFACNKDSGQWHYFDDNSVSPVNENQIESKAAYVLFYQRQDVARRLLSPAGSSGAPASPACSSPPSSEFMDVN

Compound	log2 ratio of Biotin-Ahx-Ub-VS probe labelling (UniProt O00507)	log2 ratio of Biotin-Ahx-Ub-VS probe labelling (UniProt P51784)	log2 ratio of Biotin-Ahx-Ub-VS probe labelling (UniProt Q5T2D3)	log2 ratio of Biotin-Ahx-Ub-VS probe labelling (UniProt Q8TE49)	log2 ratio of Biotin-Ahx-Ub-VS probe labelling (UniProt Q9P2H5)	log2 ratio of Biotin-Ahx-Ub-VS probe labelling (UniProt Q9UGI0)	log2 ratio of Biotin-Ahx-Ub-VS probe labelling (YOD1)
CC(NC(=O)CCl)c1cnn(C2CC2)c1 (stereo not drawn)	-0.607	-0.127	-0.192	-0.779	-0.0606	-0.311	-0.732
N#Cc1ccc(CNC(=O)CCl)cc1	-0.0509	-0.059	-0.00706	-0.236	-0.0879	-0.592	-0.136
O=C(CCl)N1CCC[C@@H]1c1ccon1	-0.592	-0.16	-0.395	-0.398	-0.248	-0.626	-0.749
CNC(=O)C1(NC(=O)CCl)CCCCC1	0.215	0.188	-0.364	-0.591	-0.0698	0.0155	-0.0513
COc1ccc(C2CCCN2C(=O)CCl)c(OC)c1 (stereo not drawn)	0.129	-0.237	-0.139	-0.514	-0.249	-0.113	-0.0199
Cl.Cn1ncc2c1CCCC2NC(=O)CCl (stereo not drawn)	-0.0339	-0.154	-0.121	-3.69 (active)	-0.276	0.0166	-0.109
O=C(CCl)NCCC1=CCCCC1	0.347	0.0951	-0.215	-0.191	-0.0991	-0.159	0.16
Cc1ccc(C(=O)NCCNC(=O)CCl)cc1	-0.256	0.00304	-0.199	-0.373	-0.35	-0.456	-0.0895
O=C(CCl)N1CC=C(c2c[nH]c3ccccc23)CC1	-1.28 (active)	-0.291	-0.405	-0.72	-0.734	-1.14 (active)	-0.219
